PubChem BioAssay AID1745850 (National Center for Advancing Translational Sciences (NCATS), 2022)
Hit rate of the full screen: of about 2,100 compounds, about 260 (12%) were called active. Inconclusive results (about 58%) are left out. The call rests on the fitted dose curve; in most records, active means well fitted cell-killing curve with a large enough effect; inconclusive means small, poorly fitted or top-dose-only effect, or effect the other way; inactive means flat fitted curve, though single readings scatter. Some of the results follow. Entries that show only a call come without a potency.
Potency means the concentration at half of the fitted maximal effect.

Assay: Viability Counterscreen for Confirmatory qHTS for Inhibitors of ATXN expression; further: nearly all actives have a fitted effect of over 50% in size
Settings: HEK-293 ATXN2-luc cells viability, CellTiter-Fluor, 24 h
Method in brief: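 Cells with an ATXN2-luciferase reporter were dosed in a dilution series for 24 h at 37 degrees C. Viability was read first with Gly-Phe-AFC at 25 uM final (fluorescence, ex 405/em 540), then SteadyGlo luminescence. Medium-only wells defined 100% inhibition.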
With Cn1c(=O)c2c(nc(SCCN3CCOCC3)n2Cc2cccc3ccccc23)n(C)c1=O the Potency was “inactive”. With COc1ccccc1Cc1c(-c2ccco2)nc2c(C)cc(Br)cn12 the Potency was 10 µM (active). In the case of CC(=O)c1ccc(C(=O)Nc2nnc(-c3ccc(Cl)cc3)o2)cc1, the Potency is reported as “inactive”. For Cc1cc(C)c(S(=O)(=O)/N=C2\C=C(Nc3ccc(C(=O)O)cc3)C(=O)c3ccccc32)c(C)c1, the Potency was 3.16 µM (active). For COc1cccc(OCC(=O)Nc2cc(Cl)ccc2Oc2ccccc2)c1, the Potency was “inactive”. In the case of C/[N+]([O-])=C\c1cccc(OCCN2CCN(c3ncc(C(F)(F)F)cc3Cl)CC2)c1, the Potency is reported as “inactive”. In the case of CC(C)(C)c1ccc(Oc2ccc(N)cc2)cc1, the Potency is reported as “inactive”. For O=C(Nc1ccc(Cl)cc1)Nc1nc(-c2sccc2Br)cs1, the Potency was 10 µM (active). With O=C1CN(C(=O)c2c(F)cccc2F)C(c2ccc(F)cc2)c2cc(Br)ccc2N1 (stereo unspecified) the Potency was “inactive”. For CCOc1cc(/C=C2\SC(=N)N(c3nccs3)C2=O)ccc1OCCN1CCOCC1, the Potency was 25.1 µM (active). In the case of O=C1c2cccc3c([N+](=O)[O-])ccc(c23)C(=O)N1c1ccc(Cl)cn1, the Potency is reported as “inactive”. In the case of CCCC/C(C)=N/NC(=O)c1cn(-c2ccccc2)nc1-c1ccccc1, the Potency is reported as “inactive”. With CC(=O)Nc1cc(-c2ccc(C(=O)NC3CC3)cc2)cn2c(-c3cccc(C(C)=O)c3)cnc12 the Potency was “inactive”. In the case of O=C(Nc1ccc[n+](CC(=O)c2cccc3ccccc23)c1)c1ccccc1, the Potency is reported as 3.16 µM (active). For O=C(Nc1cccc2ccccc12)OC1C=CS(=O)(=O)C1 (stereo unspecified), the Potency was “inactive”. In the case of COc1ccc(CC(N)c2csc(NC(=O)c3ccccc3OC)n2)cc1 (stereo unspecified), the Potency is reported as “inactive”. In the case of O=C(Nc1ccc2c(c1)CCC2)C1CCN(c2c3c(nc4ncnn24)CCC3)CC1, the Potency is reported as “inactive”. In the case of COc1cc(NC(=O)c2cccc3c(-c4cnn(C)c4)coc23)cc(OC)c1OC, the Potency is reported as 31.6 µM (active). With O=C1C=C(NCCc2cc(Br)c(O)c(Br)c2)C(=O)c2ncccc21 the Potency was 10 µM (active). In the case of CCC(C)(C)c1ccc(OCCCC[n+]2ccc(C)cc2)c(C(C)(C)CC)c1, the Potency is reported as “inactive”. In the case of COc1ccc(C2CC(c3ccccc3C(F)(F)F)=NN2c2ccc(S(N)(=O)=O)cc2)cc1 (stereo unspecified), the Potency is reported as “inactive”. For CCn1c2ccccc2c2cc(NC(=O)COC(=O)C3CCC(=O)N3)ccc21 (stereo unspecified), the Potency was “inactive”. For Cc1cc(OCC(=O)NC(C)c2ccccc2)ccc1[N+](=O)[O-] (stereo unspecified), the Potency was “inactive”. With CCOC(=O)N1CCN(Cc2cc(Cl)c3cccnc3c2O)CC1 the Potency was “inactive”. With Cc1ccc(Sc2nnc(Cc3ccccc3)c3ccccc23)cc1 the Potency was “inactive”. In the case of COc1ccc(/C=C/C(=O)Nc2cccc(S(=O)(=O)N3CCCC3)c2)cc1OC, the Potency is reported as “inactive”.
